Data as given in PubChem BioAssay AID1259325 (C. David Weaver Laboratory, Vanderbilt University, 2017).
The whole screen tested about 63,000 compounds, of which about 30 (0.05%) were called active. No rule for the calls is given here. The list is a sample of the results.

target: G protein-activated inward rectifier potassium channel 2 (Homo sapiens) (UniProt P48051); test: activators of human GIRK2 potassium channels (AID 1259325); conditions: HEK293-GIRK2 thallium flux, Thallos fluorescence, MPD
Sequence (P48051 whole entry, looked up): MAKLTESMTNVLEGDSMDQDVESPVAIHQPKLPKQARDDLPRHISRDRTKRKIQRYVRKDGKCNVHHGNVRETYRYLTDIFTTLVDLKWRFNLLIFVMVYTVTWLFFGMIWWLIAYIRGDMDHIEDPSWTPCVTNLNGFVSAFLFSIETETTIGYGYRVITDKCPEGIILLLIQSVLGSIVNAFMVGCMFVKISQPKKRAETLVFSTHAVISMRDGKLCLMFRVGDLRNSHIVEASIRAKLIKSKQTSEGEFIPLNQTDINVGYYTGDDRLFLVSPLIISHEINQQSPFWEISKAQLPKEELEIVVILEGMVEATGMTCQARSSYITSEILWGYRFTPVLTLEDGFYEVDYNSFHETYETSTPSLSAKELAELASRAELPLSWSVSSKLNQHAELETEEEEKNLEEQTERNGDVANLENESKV

outcome, inactive:
COc1cc(OC)cc(C(=O)Nc2ccc(Cl)c3ncsc23)c1
Cc1ccc(=O)n(CC(=O)N2CCC(Cc3ccccc3)CC2)n1
O=S(=O)(c1cccc(Cl)c1Cl)N1CCN(c2ccc(-c3ccccc3)nn2)CC1
O=C(C1CCN(c2ccc(-c3ccccc3)nn2)CC1)N1CCN(Cc2ccccc2)CC1
COc1ccc(N2CCN(CCCn3c(C)cn4c5c(=O)[nH]c(=O)n(C)c5nc34)CC2)cc1
O=C(O)CCC/C=C\C[C@@H]1[C@@H](/C=C/C(=O)COc2cccc(C(F)(F)F)c2)[C@H](O)C[C@@H]1O
O=C(c1cc(-c2ccco2)[nH]n1)N1CC(c2nc(-c3ccc[nH]c3=O)no2)C1
COc1ccc(OCc2noc(CNC(=O)/C=C/c3cccs3)n2)cc1
COc1ccc(OCc2noc(CNC(=O)c3ccc4nsnc4c3)n2)cc1
CC1CCC(NC(=O)C2CCN(c3nc4c(-c5ccccc5F)csc4c(=O)[nH]3)CC2)CC1 (stereo not drawn)
Cc1ccc(C)c(NC(=O)CSc2ncnc3nc(N4CCc5ccccc5C4)sc23)c1
O=C1NC(=NCCc2cccc(F)c2)S/C1=C\c1ccc2ncccc2c1
O=C(NCCC(O)c1cccc2ccccc12)Nc1ccccc1 (stereo not drawn)
O=C(Cc1ccccc1Cl)N1CCCC(c2nnc(-c3ccccc3F)s2)C1 (stereo not drawn)
CC(=O)Nc1nc2c(s1)CN(CC(=O)Nc1ccc(OC(F)(F)F)cc1)CC2
CCOCCn1c(-n2nc(C)cc2C)nc2c1c(=O)n(Cc1ccccc1F)c(=O)n2C
CCOC(=O)C1CCc2sc(NC(=O)CCc3c(C)nn(C)c3C)nc21 (stereo not drawn)
O=S(=O)(/C=C/c1ccccc1)NCc1ccc(C(O)c2cccs2)s1 (stereo not drawn)
COC(=O)c1ccccc1NC(=O)Cn1nc2nc(N3CCCC(C)C3)ccn2c1=O (stereo not drawn)
Cc1cccc(Cn2c(N3CCC(C(N)=O)CC3)nc3c2c(=O)[nH]c(=O)n3C)c1
CCCn1c(=O)c2cc(Cl)ccc2n2c(SCC(=O)Nc3ccc4c(c3)OCO4)nnc12
O=C(NCc1ccc2c(c1)OCO2)C1CCN(c2ncnc3c2sc2ncccc23)CC1
COc1ccc2c(=O)c3c(oc2c1)C(=O)N(CCCN(C)C)C3c1ccccc1 (stereo not drawn)
CC(=O)Nc1cccc(C#Cc2cncnc2Nc2ccc(OCc3cccc(F)c3)c(Cl)c2)n1
O=S(=O)(Cc1nc(-c2ccc(OCc3ccccc3)cc2)no1)c1ccccc1
O=C(NC1CCN(C(=O)c2cn(-c3ccc(Cl)cc3)nn2)CC1)C1CCCC1
COc1cccc(CSc2nc(C)c(CC(=O)Nc3cccc(Cl)c3C)c(=O)[nH]2)c1
COc1cc(-c2nc(CSc3nc4ccccc4c(=O)n3C)c(C)o2)cc(OC)c1OC
Cc1cn2c3c(=O)n(Cc4ccc(Br)cc4)c(=O)n(C)c3nc2n1CCCO
COc1ccc(S(=O)(=O)Nc2cccc(N3CCCCC3=O)c2)cc1
C#CCn1c(COc2ccccc2OC)nc2ccccc21
O=C(CCSc1ccccc1)NCCCn1ncccc1=O
CC(O)C(O)(C(=O)OCc1ccccc1NC(=O)CCC(=O)O)C(C)O (stereo not drawn)
O=C(Nc1cnoc1)c1ccc(OC(F)(F)F)cc1
Cc1nc(-c2noc(-c3cccnc3)n2)cn1CC(=O)N1CCc2ccccc21
O=C(Nc1cccc(F)c1)c1sccc1S(=O)(=O)N1CCN(c2ccccc2)CC1
Cc1nc(-c2ccc(N3CCN(C(=O)NCc4ccc(F)cc4)CC3)nc2)no1
O=C(Cc1ccc(F)cc1)N1CC(c2nc(-c3cccnc3)no2)C1
CCc1cc(=O)n(CCNC(=O)COc2ccc(F)cc2F)cn1
COc1ccc(S(=O)(=O)Nc2ccc3c(c2)N(C(=O)c2ccccc2)CCC3)cc1F
NC(=O)c1ccccc1OCC#CCNC(=O)c1ccc(=O)[nH]c1
COC(=O)c1ccc2c(=O)n(-c3cc(OC)cc(OC)c3)c(N3CCSCC3)nc2c1
Cc1cc(C(=O)Nc2nc(C(=O)N3CCN(c4cc(Cl)ccc4C)CC3)co2)no1
Cc1nc(-c2cccc(NC(=O)c3coc(NC(=O)c4cnccn4)n3)c2)cs1
COc1ccc(NC(=O)Cn2c(=O)nc(N3CCC(C)CC3)c3ccccc32)cc1Cl
CC(C)c1nnc(C2CCN(Cc3cccnc3)CC2)o1
CN1CCC(n2cnc(-c3ccc(F)cc3)c2-c2ccnc(N)n2)CC1
Cc1ccccc1N1CCN(c2nccn3c(=O)n(CC(=O)Nc4ccc(Cl)cc4)nc23)CC1
Cn1c(=O)c2c(nc(SCCO)n2Cc2ccccc2)n(C)c1=O
O=C(CSc1nnc(Cn2ccc(=O)[nH]c2=O)o1)N1CCC(Cc2ccccc2)CC1
COc1ccc(-c2cc3nn(CC(=O)NCc4ccccc4Cl)c(=O)n3c(C)n2)cc1
COc1cccc(NC(=O)c2cn(CC(O)c3ccccc3)nn2)c1 (stereo not drawn)
CN(C)CCn1c2c(c(=S)[nH]c1=O)CCC2
CCOC(=O)CCC(=O)N1CCN(Cc2csc(-c3ccccc3)n2)CC1
Cc1cc(N2CCN(C(=O)NC3CCCC3)CC2)ncn1
COc1ccc(C)cc1N1CCn2c1nc1c2c(=O)n(Cc2cccc(C)c2)c(=O)n1C
Nc1nc(Nc2ccc(F)c(F)c2)ncc1[N+](=O)[O-]
O=C(NCc1cccs1)N1C2CCC1COC2
CN1CCC(CNC(=O)c2cc(Br)ccc2Cl)CC1
COc1ccccc1C(=O)NCCN1CCN(c2ccccc2OC)CC1
CCNC(=O)c1cn(-c2ccc(SCC(=O)Nc3ccc(C)cc3)nn2)cn1
Cn1cnnc1SCCNC(=O)CNC(=O)c1ccc(=O)[nH]c1
CC(C)c1ccccc1NC(=O)Cc1cc(=O)[nH]c(SCc2ccc(F)cc2)n1
O=C(NCc1ccccc1)Nc1nnc(-c2ccco2)o1
NC(=O)c1ccccc1OCC#CCNC(=O)C1CCC1
Cc1cc(C(O)CCNC(=O)Nc2ccccc2)c(C)o1 (stereo not drawn)
C#CCSc1nnc(N2CCN(c3ccccc3OC)CC2)s1
O=C(c1ccncc1)N1CCc2cc(S(=O)(=O)N3CCOCC3)ccc21
COc1ccc(NC(=O)C(=O)NCCC2=CCCCC2)cc1Cl
COc1ccc(-n2c(C)c(C)n3c4c(=O)n(CC(C)C)c(=O)n(C)c4nc23)cc1
CCOc1ccccc1C(=O)Nn1cnc2c(cnn2-c2cccc(Cl)c2)c1=O
CCN(CC)C(=O)Oc1ccc2c(=O)c(-c3ccc(Br)cc3)coc2c1
COc1ccccc1N1CCN(CCNC(=O)c2ccc(F)cc2)CC1
CCOC(=O)c1ccc(NC(=O)c2coc(NC(=O)C3CC3)n2)cc1
CCN(CC)c1ccc(-c2noc(CN3CCN(c4cccc(C)c4)CC3)n2)cn1
CCCCCn1c(=O)c2c(nc3n2CC(C)CN3c2ccc(Oc3ccccc3)cc2)n(C)c1=O (stereo not drawn)
Cc1cc(C(=O)NCC#CCOc2ccc3c(c2)OCO3)c(C)o1
COc1cc(OC)cc(N(C)S(=O)(=O)c2ccsc2-c2nc(-c3cccc(C)c3)no2)c1
O=C(CSc1nnc(-c2ccc(Cl)cc2)c2ccccc12)N1CCOCC1
Cc1csc(SCC2CCN(S(=O)(=O)c3cccc(C(F)(F)F)c3)CC2)n1
CC(C)(C)OC(=O)COc1ccc2c(c1)O/C(=C\c1cc(Cl)cc3c1OCOC3)C2=O
Cc1nc(SCc2ccccc2)[nH]c(=O)c1CC(=O)Nc1ccc(C(C)C)cc1
Cc1ccc(S(=O)(=O)N(Cc2ccc(Cl)cc2)C(=O)N2CCN(C)CC2)cc1
COc1ccc(C)c2sc(N(CCCn3ccnc3)C(=O)/C=C/c3cccs3)nc12
CCC(C(=O)Nc1cc(F)ccc1F)n1cc(-c2nc(-c3cnccn3)no2)ccc1=O (stereo not drawn)
COc1cc(NC(=O)Cn2cnc3c(-c4ccc(Cl)cc4)csc3c2=O)cc(OC)c1
COc1ccccc1OCC#CCNC(=O)c1cnccn1
Cc1cc(C)c2c(c1)c(=O)c1c(n2C)CCN(C(=O)Nc2cc(Cl)ccc2C)C1
COc1ccc(C2(CNC(=O)C3CCN(S(C)(=O)=O)CC3)CCOCC2)cc1
O=C(CSc1cc(C(F)(F)F)c2cc3c(cc2n1)OCO3)NCc1ccco1
O=C(Cc1ccc(NS(=O)(=O)c2c(F)cccc2F)cc1)NCc1cccs1
Cc1nn(-c2ncc(NC(=O)c3cccc4ccccc34)cn2)c(C)c1C
Cc1nc(C)c(-c2nnc(NC(=O)COc3cccc4c3OC(C)(C)C4)o2)s1
COc1ccc(F)cc1S(=O)(=O)N1CCN=C1c1ccccc1
O=C(CSCc1ccccc1)Nc1cnoc1
COc1ccc(Cn2cc(S(=O)(=O)N3CCCCC3)ccc2=O)cc1F
O=C(CC1CCCC1)N(CCc1cccs1)Cc1ccoc1
Cc1cc(SCC(=O)c2ccc3c(c2)OCO3)nc(C(C)C)n1
C=C(C)COc1ccc(-c2nc(N)nc(C(F)(F)F)c2-c2ccccc2OC)c(O)c1
CCOC(=O)C1CCc2sc(NC(=O)C3CCCN(Cc4nc(-c5cccnc5)no4)C3)nc21 (stereo not drawn)
CCOC(=O)CN1CCC(c2nnc(-c3ccc(F)cc3)o2)CC1
CCOC(=O)c1cnn2ccc(NC(=O)C(c3ccccc3)c3ccccc3)cc12
O=C1CC(c2nc3ccccc3n2CCOc2ccccc2)CN1c1ccccc1 (stereo not drawn)
